# Bioassay records as filed in PubChem BioAssay.
# MITF act: activators of MITF-driven TRPM1 promoter activity in SK-MEL-5 cells; SK-MEL-5 TRPM1-promoter luciferase, 24 h; % of positive control, neutral wells = 0; activation, % at 12.5 µM; 0.75% of 300,000 active;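 active = mean activation of at least 80% with every replicate also reaching 80%; inconclusive = mean reaches 80% but some replicate falls short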;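 also: 0% = neutral control wells and 100% = parthenolide positive control wells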
# HSF1 inh: HSF1 inhibition; 0.77% of 300,000 active; AID 2098; NIH3T3-HGL HSE-luciferase, MG132-induced, luminescence 8 h; stronger effect = lower value; activity change, negative = inhibition, % at 7.5 µM (by protocol);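 active = more than half of replicate wells show activity change below -50%, luminescence cut by over half; inconclusive = some wells, but at most half, below -50%; inactive = no replicate well below -50%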;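 also: luciferase reports HSF-1 transcriptional activity via heat shock element; 0% = median of DMSO wells and -100% = zero luminescence signal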
# esBAF inh: blocks esBAF chromatin remodeling in mouse ES cells; 2% of 350,000 active; reporter increase, % at 12.5 µM; Bmi1-luciferase knock-in reporter, 24 h; 100% = twice the neutral-well signal; AID 602393; in the data active = activation above about 40%; inconclusive = no clear call, values can overlap the other calls;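 also: 0% = median of the plate's neutral control wells and 100% = double that signal; a rise in the Bmi1 reporter signal indicates esBAF inhibition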
# Wnt bcat act: activators of Wnt/beta-catenin signaling. AID 743398. activation, % at 9.35 µM. 1.2% of 300,000 active. Wnt/beta-catenin reporter cell assay, activator, plate reader; in the data active = activation above about 30%, passing the limit was not always enough; inconclusive = no clear call, values can overlap the other calls;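 also: 0% = neutral control wells and 100% = positive control wells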
# HSF1 activator: increases HSF-1 driven luciferase reporter signal. NIH3T3-HGL HSF-1 luciferase reporter, MG132, 8 h; 100% = twice DMSO control signal. activation, % at 9 µM. 1.7% of 300,000 active;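 active = mean replicate activation of at least 50% with a set share of replicates each reaching 50%; inconclusive = only one of those two conditions met; inactive = mean below 50% and too few replicates reaching it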;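 also: 0% = median of the neutral control wells and 100% = twice that signal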
# * hit, by the source's call; ? = inconclusive; . = no result shown. Compounds with a hit are over-represented: about 3.9% of the library has one in this group of screens.
SMILES,MITF act,HSF1 inh,esBAF inh,Wnt bcat act,HSF1 activator
COc1ccc(NC(=O)Nc2cccc3c2O[C@@H](CN(C)C(=O)Nc2c(C)noc2C)[C@@H](C)CN([C@H](C)CO)C3=O)cc1,.,.,-0.3,.,.
COCC(=O)N1C[C@H](C)[C@@H](OC)CN(C)C(=O)c2ccc(NC(=O)c3cnccn3)cc2OC[C@H]1C,.,.,-0.7,.,.
O=C(NCC1CCCO1)c1cc2ccccc2cc1O (centres undefined),61.5,17.0,56.9*,27.7,33.8
CCCCc1ccc(NC(=S)NCc2ccc(OC)cc2)cc1,0.8,7.9,-0.3,.,51.4*
Cc1ccc(NC(=S)c2ccc(N(C)C)cc2)cc1,14.5,-16.6,-16.2,45.6*,-16.9
O=C(C[C@H]1C=C[C@@H](NS(=O)(=O)c2ccccc2)[C@@H](CO)O1)NCc1ccccc1F,.,.,-5.3,.,.
Fc1cccc2sc(N3CCCC3)nc12,86.1*,3.5,.,13.8,8.7
O=C(Nc1ccc(F)cc1)c1ccc2snnc2c1,16.3,10.4,45.2*,6.3,14.8
C[C@@H]1CN([C@H](C)CO)C(=O)c2cc(NC(=O)CCN3CCOCC3)ccc2O[C@@H]1CN(C)C(=O)Nc1cccc2ccccc12,.,.,-3.0,.,.
COc1ccc(NC(=O)Nc2ccc3c(c2)C(=O)N([C@H](C)CO)C[C@H](C)[C@@H](CN(C)CC2CC2)OCCCC[C@H](C)O3)cc1,.,.,-3.1,.,.
CCOc1ccc(C2=CC(=O)C[C@H](c3ccc(OC)cc3)C2)cc1,.,.,76.0*,12.1,.
O=C(c1cccc([N+](=O)[O-])c1)N1CCc2ccccc21,.,-68.1*,-2.3,-0.3,-73.2
COc1ccc(NN=Nc2ccc([N+](=O)[O-])cc2)cc1,98.9*,-0.9,49.5*,7.6,14.5
CCN1[C@H](C(=O)N2CCN(C)CC2)[C@@H](CO)[C@@H]2Cn3c(ccc(-c4ccccc4)c3=O)[C@@H]21,.,.,-2.6,.,.
O=C(COc1ccc2c(c1)CCC2)NCc1ccccc1,14.8,-1.5,.,2.3,-4.1
O=C(COc1ccc2c(c1)CCC2)Nc1ccccn1,-49.5,-3.7,51.4*,11.8,-11.5
Nc1cccc(C#Cc2ccc3c(=O)c4ccccc4oc3c2)c1,132.5*,.,52.7*,-2.2,.
Cc1cc(C(=O)N/N=C/c2ccc([N+](=O)[O-])s2)c2ccccc2n1,-57.8,40.0,-1.4,-3.7,?
O=C(O)c1ccccc1SCc1csc(-c2ccccc2)n1,-4.8,3.0,46.7*,5.0,21.1
CCc1nnc(NC(=O)c2ccc(-c3ccccc3Cl)o2)s1,.,-3.3,53.2*,.,14.3
O=C(Nc1nc(-c2nc3ccccc3s2)cs1)c1ccco1,.,12.9,51.6*,-2.6,17.3
C[C@H](O)C#Cc1cnc2c(c1)C(=O)N([C@H](C)CO)C[C@H](C)[C@@H](CN(C)C(=O)Cc1ccncc1)O2,.,.,0.5,.,.
COc1ccc(NC(=O)Nc2ccc3c(c2)C(=O)N([C@H](C)CO)C[C@H](C)[C@H](CN(C)C(=O)Nc2ccc(F)cc2)O3)cc1,.,.,0.3,.,.
O=C(NCC1CCCO1)c1cccc2ccccc12 (centres undefined),-6.6,-2.1,1.9,0.8,-1.5
C[C@@H]1CN([C@H](C)CO)C(=O)CCCn2cc(nn2)CO[C@@H]1CN(C)S(=O)(=O)c1cccc(F)c1,.,.,-2.1,.,.
SMILES,MITF act,HSF1 inh,esBAF inh,Wnt bcat act,HSF1 activator
O=C(Nc1cccc(Cl)c1)N1C[C@@H]2[C@H](c3ccccc31)[C@@H](CO)N2C(=O)c1cccnc1,.,.,4.6,.,.
C[C@H]1CN([C@@H](C)CO)C(=O)c2cccc(NC(=O)Nc3ccccc3)c2O[C@@H]1CN(C)C(=O)Nc1ccc2c(c1)OCO2,.,.,36.5,.,.
c1ccc(-n2ncc3c(NCc4ccccn4)ncnc32)cc1,59.6,16.9,24.0,4.7,35.4
CCc1ccc2oc(C(=O)Nc3nonc3CC)c(C)c2c1,89.9*,33.0,?,26.6,41.8
CC(C)CCn1cnc2c(cnn2-c2ccc(F)cc2)c1=O,23.5,11.4,45.9*,.,30.9
COc1ccc(OCc2cc(C(=O)NC(C)c3nc(C)cs3)no2)c(Cl)c1 (centres undefined),.,.,61.2*,0.8,.
Nc1nc2ccccc2n1/N=C/c1ccc(-c2ccccc2)o1,.,19.3,?,52.6*,33.2
C/C(NC(=O)c1ccccc1)=C1/C(=O)CC2C1C2(C)C (centres undefined),?,21.1,52.0*,0.0,13.4
COc1ccc(NC(=O)C/C(C)=N/NC(=O)c2cccs2)c([N+](=O)[O-])c1,-4.2,36.6,2.3,1.8,69.7*
CCc1nnc(NC(=O)/C=C/c2cccs2)s1,?,-2.8,57.7*,8.6,4.2
CN1CCN(C(=O)C[C@H]2CC[C@H]3[C@@H](COC[C@H](O)CN3C(=O)Nc3ccc(F)cc3)O2)CC1,.,.,-1.1,.,.
O=C1NCCc2c1[nH]c1ccccc21,-12.0,3.4,.,-1.5,6.8
O=C(Nc1ccccn1)Nc1ccccc1Cl,.,17.0,53.1*,11.3,24.0
CCCC#Cc1cnc2c(c1)C(=O)N([C@H](C)CO)C[C@@H](C)[C@H](CN(C)C(=O)Cc1cccnc1)O2,.,.,4.2,.,.
Cc1cc(C(=O)COC(=O)c2ccc(Cl)c(S(N)(=O)=O)c2)c(C)n1CC1CCCO1 (centres undefined),13.1,-56.7*,.,11.0,-62.1
CN1C(=O)c2cc(NC(=O)Nc3ccccc3F)ccc2OC[C@H]2O[C@H](CC(=O)O)CC[C@@H]21,.,.,6.4,.,.
O=C(NC(=S)Nc1cc([N+](=O)[O-])ccc1Cl)c1ccccc1,5.2,12.0,27.8,-2.9,54.0*
COc1ccc(CCC(=O)N/N=C/c2ccc3c(c2)OCO3)cc1,17.8,1.4,56.4*,1.9,5.1
O=C(NNc1nc2c(F)cc(F)cc2s1)C1COc2ccccc2O1 (centres undefined),1.5,-2.3,.,-0.7,-3.9
CCN(CC)c1ncnc2scc(C3COc4ccccc4O3)c12 (centres undefined),.,1.0,-1.4,-1.0,?
Cc1c(C(=O)OCC2CCCO2)[nH]c2c1C(=O)CC(c1ccco1)C2 (centres undefined),-13.5,18.2,-14.4,.,56.6*
CCCCOC(=O)Nc1ccc(C(C)C)cc1,.,21.6,74.8*,.,42.8
C[C@@H]1CN([C@@H](C)CO)C(=O)Cc2cc(NC(=O)Nc3ccc(F)cc3)ccc2O[C@@H]1CN(C)C(=O)Nc1ccc(F)cc1,.,.,-4.1,.,.
O=C(Nc1ccccc1)OCC1CCCO1 (centres undefined),35.6,5.5,35.4,0.1,4.3
O=Cc1ccccc1OCCCOc1cccc2cccnc12,27.8,21.2,25.4,-3.1,29.9
SMILES,MITF act,HSF1 inh,esBAF inh,Wnt bcat act,HSF1 activator
CC(C)C#Cc1ccc2c(c1)O[C@H](CN(C)C(=O)c1cccc(F)c1)[C@@H](C)CN([C@@H](C)CO)S2(=O)=O,.,.,6.2,.,.
O=C(O)Cn1c(=O)c(-c2ccccc2)nc2ccccc21,.,-13.9,-4.0,1.5,-9.4
C[C@H](CO)N1C[C@H](C)[C@@H](CN(C)C(=O)Nc2ccc3c(c2)OCO3)Oc2ccc(NC(=O)Nc3ccccc3)cc2CC1=O,.,.,1.1,.,.
C[C@@H]1CN([C@H](C)CO)C(=O)c2cc(/C=C/c3ccccc3)cnc2O[C@H]1CN(C)C(=O)CN(C)C,.,.,0.9,.,.
O=C(C1CCCN(S(=O)(=O)c2ccc(F)cc2)C1)N1CCOCC1 (centres undefined),59.5,.,55.2*,43.3*,.
Cc1ccc(S(=O)(=O)N2CCOCC2)cc1C(=O)OCC(=O)c1c(N)n(C)c(=O)n(C)c1=O,9.7,.,-4.1,-1.5,.
